Results published in ChEMBL document CHEMBL4513216, “Probing the Open Global Health Chemical Diversity Library for Multistage-Active Starting Points for Next-Generation Antimalarials” (ACS Infect Dis, 2020).
The whole screen tested about 69,000 compounds, of which about 8,600 (12%) showed an effect of 50% or more. The sample as a whole holds a higher share of strong results than the screen did.

Tested on: Plasmodium berghei
Assay: Screen against P. berghei liver stage (PbLuc), transformed with Luciferase, at 10uM
Format: functional, HepG2
Details: tested at 10 uM

Row | SMILES | INHIBITION
1 | CCN(Cc1cnn(C)c1)C(=O)c1ccc(C)c(N2CCNC2=O)c1 | 28.2%
2 | COC(=O)CN(C(=O)c1cc(C(C)C)no1)c1cccc(F)c1 | 7.38%
3 | Cc1occc1C(=O)N1CCCC2(CCN(CCN3CCCC3)C2=O)C1 (stereo not given) | 23.5%
4 | CCC1=NC(SCC(=O)c2ccc(Cl)cc2)c2cc(CC)sc2N1 (stereo not given) | 30%
5 | c1cc(CNCc2ccnc(N3CCOCC3)c2)c2c(c1)OCO2 | -35.2%
6 | CNS(=O)(=O)c1ccc(CN2CCCN(c3ccccc3)CC2)cc1 | 48.2%
7 | COc1cccc(C(=O)N2C[C@@H](c3ccccc3)[C@@H]3NCCCC[C@@H]32)c1 | 5.11%
8 | CN(Cc1ccco1)C(=O)c1ccc(=O)n(C)c1 | 55.4%
9 | CCc1cc(NC(C)(C)C)nc(N2CCOCC2)n1 | -3.12%
10 | Cc1noc(C)c1CN1CCC2(CC1)C(c1cnn(C)c1)CC(=O)N2C (stereo not given) | 41.2%
11 | CCCN1CCN(C(=O)c2cc3ccccc3cn2)[C@H]2CS(=O)(=O)C[C@H]21 | 43.9%
12 | O=C(NCc1ccc(C(=O)O)o1)c1ccc(F)cc1 | 51.1%
13 | Cc1cnn(CC2CCCN2C(=O)Cc2c(C)nc(C)[nH]c2=O)c1 (stereo not given) | 31.8%
14 | O=C(N1CCCC1)N1CCN(Cc2cccnc2)c2ncccc2C1 | 31.2%
15 | CN(C)C(=O)CN1C[C@H]2CCN(Cc3ccccc3)CC[C@H]2S1(=O)=O | 60.3%
16 | CN(Cc1cnn(C)c1)C(CO)c1cccc(Br)c1 (stereo not given) | 49%
17 | NC(=O)CCn1cc(CNCCCc2ccccc2O)c2ccccc21 | 88.5%
18 | O=C(C1CC1)N1CCC[C@]2(C[C@@H](OCc3ccncc3)CO2)C1 | 10.5%
19 | CC(=O)Nc1nc(CN2CCCCC2Cn2cccn2)cs1 (stereo not given) | -15.8%
20 | Cc1nc(CN(C)c2nc3c(cnn3C(C)(C)C)c(=O)[nH]2)cs1 | 36.2%
21 | CC(COc1ccccc1)NS(C)(=O)=O (stereo not given) | 52.6%
22 | NC(=O)CN1CCCC(c2nccnc2Oc2cccc(F)c2)C1 (stereo not given) | -39.4%
23 | O=C(N1CCCO1)[C@@]12CCO[C@@H]1CCN(Cc1cccs1)C2 | 40.1%
24 | CC(C)N(C)Cc1cn2c(n1)CN(C(=O)c1ccc[nH]1)CC2 | 63.7%

Row | SMILES | INHIBITION
25 | CCc1nnc2n1CCN(C(C(=O)NC1CC1)c1ccc(F)cc1)C2 (stereo not given) | 2.61%
26 | Cc1cccc(CN2C(=O)CCC23CCN(c2ccccn2)CC3)n1 | -11%
27 | O=C(c1ccn(COc2ccc(F)cc2)n1)N1CCCCCC1 | -24.6%
28 | COCc1noc(CN2CCC3(CC2)[C@H](O)C[C@@H]3OC)n1 | 15.8%
29 | COc1ccc(OC)c(CN2CCC(c3cc(O)nc(C)n3)C2)c1 (stereo not given) | 41.2%
30 | O=C(CN1C=Nc2ccccc2S1(=O)=O)NCCc1cccs1 | 53.8%
31 | COc1cccc(S(=O)(=O)N2CCn3cnc(COCC4CC4)c3C2)c1 | 15.9%
32 | CCC(=O)c1ccc(OCC(=O)NC(C)Cc2cc(C)n[nH]2)cc1 (stereo not given) | 27.6%
33 | CCN1CCN(C(=O)c2scnc2C)CC1 | 26.4%
34 | CC(C)c1nc(CN2CCCN(Cc3nccn3C)CC2)no1 | -23.8%
35 | CC(C)Nc1ncnc2c1CCN(C(=O)CC1CCCC1)CC2 | 18.3%
36 | O=C(NCCCN1CCCCC1)c1ccc(-n2ccc3ccccc32)s1 | 84.5%
37 | C[C@@H](O)CNC(=O)c1nc(CC(=O)Nc2cccc(C(F)(F)F)c2)no1 | 29.9%
38 | Cc1noc(C2(C)CCCN(C(=O)c3cccnc3)C2)n1 (stereo not given) | 25.6%
39 | CC(CNC(=O)c1ccc(Cl)cc1I)N1CCCC1 (stereo not given) | 17.4%
40 | Cc1ccc([C@@]2(O)CC[C@@H]3CN(S(=O)(=O)c4cn(C)nc4C)C[C@@H]32)cc1 | 32.8%
41 | CCc1nc(CN2CCCN(c3ncnc4ccccc34)CC2)no1 | 86.8%
42 | O=C(CO)N1CCC(CCc2ccnc(Nc3cnccn3)c2)CC1 | 36%
43 | CC(NCc1ccc(F)cc1)c1ccc(S(C)(=O)=O)cc1 (stereo not given) | 25.5%
44 | Cc1ccc2ncccc2c1CN1CC[C@H](N(C)C)[C@H](CCC(=O)O)C1 | -102%
45 | CCc1nnc2n1CCN(C(=O)C(C)Oc1ccc(C#N)cc1)C2 (stereo not given) | -48.3%
46 | CS(=O)(=O)NCc1cnc2n1CCN(Cc1ccco1)CC2 | 38.5%
47 | CCOc1ccc(N2CCCN=C2NC(=O)c2cccc(C)c2)cc1 | 54%
48 | CCN1CCOCC12CCN(c1ccc(C#N)cc1)CC2 | 2.4%

Row | SMILES | INHIBITION
49 | CC(C)c1nnc(C2CCN(CC(=O)Nc3cccnc3)CC2)o1 | -39.2%
50 | Cn1ccc(CN2CCC(COC3CCCC3)CC2)cc1=O | 58%
51 | Cc1cc(CN2CC[C@H]3[C@H]2CCN3S(C)(=O)=O)oc1C | 16.1%
52 | Cn1cc2c(n1)C(CNCC1CCOCC1)OCC2 (stereo not given) | -4.02%
53 | Cc1ccc(C(=O)N2CCC3(CC2)CC(c2cnn(C)c2)CO3)cn1 (stereo not given) | 39.2%
54 | CSc1ncc(CNCC2(N3CCCCC3)Cc3ccccc3C2)cn1 | 72.4%
55 | CCC(C(=O)Nc1ccc2c(C)n[nH]c2c1)N1CCCC1=O (stereo not given) | 53.6%
56 | CC(C)(C)C1CCC(O)(CNC(=O)CCS(C)(=O)=O)CC1 (stereo not given) | -23.2%
57 | CC(C)N1CCCn2nc(C(=O)NCCc3ccccn3)cc2C1 | 57.2%
58 | O=c1c2ccccc2nc2n1C(CSc1cccc(C(F)(F)F)c1)CN2 (stereo not given) | 37.8%
59 | COC(=O)C(C)(C)NC(=O)C1CC(=O)N(CC(C)C)C1 (stereo not given) | -22.1%
60 | CCOc1cccc(C(=O)N(CCC#N)Cc2ccccn2)c1 | 51.7%
61 | CC(C)c1cc(=O)[nH]c(C(C)(C)N)n1 | -39.2%
62 | NC(=O)c1csc(N2C[C@@H](CN3CCOCC3)[C@@H](CO)C2)n1 | 20.645%
63 | Cc1cc(C)n(-c2ccc(C(=O)NCC(CO)Cc3ccco3)cc2)n1 (stereo not given) | 32.1%
64 | C=c1ncsc1=C1NN=C(C2CCCN2C(=O)c2ccn(CC)n2)O1 (stereo not given) | 9.535%
65 | CC(=O)Nc1sc2c(c1C(=O)O)CCc1ccccc1-2 | 11.1%
66 | CN(C)c1ncccc1C(=O)N1CCc2c(ncn2C2CC2)C1 | -10.785%
67 | Cc1ccc(CN2CCn3c(CNC(=O)c4cccn4C)cnc3C2)s1 | 54.7%
68 | Cc1nc(CN2CCO[C@H]3[C@@H](OCc4cccnc4)CC[C@@H]32)cs1 | 14.6%
69 | O=C(C1CCOC1)N1CCN(Cc2ccc3c(c2)CCO3)CC1 (stereo not given) | 41.5%
70 | CCn1ccc(C(=O)N2CCCN(Cc3ccccc3F)CC2)cc1=O | 73.4%
71 | CNC(=O)[C@@H]1C[C@H]2CN(Cc3nccs3)C[C@H]2N1C | 46.6%
72 | Cc1cc(CN2C[C@@H]3CCCO[C@@H]3[C@H](NS(C)(=O)=O)C2)no1 | -13%

Row | SMILES | INHIBITION
73 | Cn1cccc1C(=O)N1C[C@@H]2CCN(c3cccnc3)C[C@@H]2C1 | 36.9%
74 | CCOCCC1(CNC(=O)c2ccncc2)CCC1 | -37.7%
75 | OCC1CCN(Cc2cc3c(cc2Br)OCCO3)CC1 | 34.5%
76 | Fc1cccc(-n2ccc(CN3CCCC3Cn3cccn3)n2)c1 (stereo not given) | -31.8%
77 | O=C(CCc1cccc(Cl)c1Cl)N1CCOCC1c1ncon1 (stereo not given) | 33.8%
78 | OCC1CCC2(CC1)CN(Cc1ccsc1)Cc1ccccc1O2 (stereo not given) | 51.5%
79 | O=S(=O)(c1ccccc1)N1CCCC1c1cc[nH]n1 (stereo not given) | 18.9%
80 | Cc1nc(C)n(CC2CN(Cc3cccc(C#N)c3)CCO2)n1 (stereo not given) | 10.5%
81 | O=C(CN1CCCS1(=O)=O)Nc1ccc(OC2CCCC2)c(Cl)c1 | -6.94%
82 | CCC[C@H]1CN(c2nc(CO)cs2)C[C@@H]1NC(=O)C1CCC1 | 48.2%
83 | COCCN1CCCC(CN(C)c2nc3c(s2)c(C)nn3C)C1 (stereo not given) | 3.96%
84 | NC(=O)CN1CCCN(C(=O)CCOc2ccccc2Cl)CC1 | 29.7%
85 | Cc1n[nH]c2c1C(c1ccsc1)SCC(=O)N2 (stereo not given) | 19.7%
86 | O=C(Nc1ccccc1-c1cccs1)N1CCOCC1 | -11.6%
87 | Cc1ccc(C(=O)N2CCN(CC(C)O)CC2)cc1S(C)(=O)=O (stereo not given) | -19.6%
88 | CCC(CC)c1cc(CNC(=O)N2CCCC(N(C)C)C2)on1 (stereo not given) | -34%
89 | CCn1c(C)nnc1CN(C)C1CCN(Cc2cnc(C)cn2)C1 (stereo not given) | -7.48%
90 | CNCCNc1nccc(-c2cn(C)nc2C)n1 | 19.4%
91 | CN1CCc2onc(CNc3ncccn3)c2C1 | 19.5%
92 | CC(C)c1nc(CNc2ccc(CNS(C)(=O)=O)cc2)cs1 | -72.8%
93 | O=C(Nc1cccnc1)[C@H]1C[C@H]2CN(Cc3ccc(F)cc3)C[C@@H]1O2 | 63.7%
94 | COc1cccc(C(=O)N2CCN(C(=O)CCn3ccnc3)CC2)c1 | 55%
95 | CCOCC(=O)N1C[C@@H]2COC[C@]2(c2nc(C)no2)C1 | 63.8%
